ERb coact inh: inhibitors of ERβ-SRC1 coactivator interaction, primary screen, biochemical, TR-FRET, ERβ LBD, SRC-1 peptide. 1.3% of 86,000 active. inhibition, % at 25.6 µM. TR-FRET ER-beta LBD / SRC1-Cy5 peptide binding; receptor agonist-loaded with 1 µM estradiol;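 active = compounds whose percent inhibition of the receptor-coactivator binding signal exceeds about 50% in the single-dose screen, limit read from the data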;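 note: 0% = receptor plus peptide wells without compound and 100% = peptide-only wells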
ERa coact inh: ERα–SRC-1 coactivator interaction inhibitors, primary screen, biochemical, TR-FRET, ERα LBD, estradiol-bound | 1.7% of 86,000 active | Estrogen receptor (Homo sapiens), P03372 | AID 629, 2007 | TR-FRET ER-alpha LBD / SRC-1 peptide | inhibition, % at 25.6 µM; in the data active = inhibition above about 50%;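 note: 0% = receptor plus peptide control and 100% = peptide only without receptor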
Target sequence (P03372 whole entry, looked up, the tested form may be a part): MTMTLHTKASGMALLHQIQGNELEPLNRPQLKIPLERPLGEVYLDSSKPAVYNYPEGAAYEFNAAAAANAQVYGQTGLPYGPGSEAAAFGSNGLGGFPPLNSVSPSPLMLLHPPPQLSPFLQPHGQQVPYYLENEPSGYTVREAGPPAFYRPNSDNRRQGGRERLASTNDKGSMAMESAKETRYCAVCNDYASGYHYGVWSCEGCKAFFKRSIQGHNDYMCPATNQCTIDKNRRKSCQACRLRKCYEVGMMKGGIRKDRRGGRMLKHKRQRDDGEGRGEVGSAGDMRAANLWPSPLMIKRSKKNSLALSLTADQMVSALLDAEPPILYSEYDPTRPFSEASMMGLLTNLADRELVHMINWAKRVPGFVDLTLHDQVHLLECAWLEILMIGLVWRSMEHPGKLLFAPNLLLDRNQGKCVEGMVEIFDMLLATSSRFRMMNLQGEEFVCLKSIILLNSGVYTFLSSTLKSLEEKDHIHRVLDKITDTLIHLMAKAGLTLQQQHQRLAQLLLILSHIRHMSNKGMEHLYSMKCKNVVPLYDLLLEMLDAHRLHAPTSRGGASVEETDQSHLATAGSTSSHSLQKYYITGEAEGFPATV
MRP resist rev: reversal of MRP1-mediated doxorubicin resistance, primary screen, H69AR cells, doxorubicin co-treatment. H69AR cells + 2 uM doxorubicin, CellTiter-Glo, 72 h. differential viability (reversal), % at 10 µM. 0.04% of 85,000 active;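 active = viability drop by adding the cancer drug above about 55%, with treated viability meeting a 40% cutoff, limit read from the data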;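 note: viability without doxorubicin minus viability with 2 µM doxorubicin for each compound; larger differential means the compound sensitizes cells more to doxorubicin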
Smad3 inh: Smad3/FoxH1 peptide binding inhibitors, primary screen, biochemical, TR-FRET; Mothers against decapentaplegic homolog 3 (Homo sapiens), P84022; TR-FRET Smad3/Dy647-FoxH1 peptide binding, europium anti-His; inhibition, % at 25 µM; 0.29% of 88,000 active; AID 630, 2007;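 active = compounds that reduce the energy-transfer binding signal between the protein and its labelled peptide by more than half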;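 note: 0% = Smad3 plus labelled peptide maximal FRET and 100% = peptide-only background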
MRP1 act: H69AR viability gain despite doxorubicin, primary screen, MRP-1 activator project, H69AR cells, CellTiter-Glo; 0.61% of 140,000 active; AID 799, 2007; viability increase, % at 10 µM; viability rescue;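 active = viability gain under doxorubicin at or above a set limit, the compound median plus 3 SD, cut at about 4.7% in these data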;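 note: MRP-1 overexpressing cells given doxorubicin 25 µM after compound pretreatment; 18-22 h compound pretreatment then 72 h with doxorubicin before readout; 0% = doxorubicin-only wells and 100% = vehicle-treated cells without doxorubicin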
ERa coact pot: enhancers of ERα–SRC-1 coactivator binding, primary screen, biochemical, TR-FRET, ERα LBD, low estradiol | Estrogen receptor (Homo sapiens), P03372 | TR-FRET ERalpha-LBD/SRC-Cy5 coactivator binding, 2 h; 100 = basal binding, no effect | coactivator binding (% of control), % at 25.6 µM | 1.3% of 86,000 active; in the data active = activity above about 200%;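 note: binding measured in presence of low estradiol as agonist stimulus; 0% = peptide alone without receptor and 100% = receptor with peptide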
Numbers without * were called inactive; [ ] = another dose, or the depositor's remark. Sampled rows, rich in hits. Any-hit rate of the full collection: about 2.9%.

For FC(F)(F)c1nc(SCc2ccc(Cl)cc2)n[nH]1 the results were Smad3 inh -2.0.
Screening Cc1nc(SCC(=O)NCCc2ccccc2)c2oc3ccccc3c2n1 returned ERb coact inh 6.8, ERa coact inh 26.0, MRP resist rev 20.0, Smad3 inh 23.8, MRP1 act -4.0 and ERa coact pot 264.1*[fluorescence artefact?].
`Cc1cccc(-n2c(SCCC(=O)O)nnc2-c2cccs2)c1C` gave ERb coact inh 50.2*, ERa coact inh -0.2, MRP resist rev 23.4, Smad3 inh 8.6, MRP1 act -1.3 and ERa coact pot 93.5.
For Cc1nn(C)c(C)c1CN(C)C(=O)c1nn2c(c1Br)NC(c1cccs1)CC2C(F)(F)F (centres undefined) the results were MRP1 act -1.1.
COC(=O)c1c(-c2ccncc2)csc1NC(=O)c1ccoc1C was read as ERb coact inh 2.6, ERa coact inh 8.1, MRP resist rev 3.7, Smad3 inh -9.0, MRP1 act -1.1 and ERa coact pot 320.8*.
CC(C)(C)NC(=O)c1cc([N+](=O)[O-])ccc1N1CCCCC1 was read as MRP1 act -3.5.
For Cc1ccc(-c2nc3ccccc3n3nnnc23)cc1 the results were ERb coact inh -2.2, ERa coact inh -22.7, MRP resist rev -16.3, Smad3 inh 1.6, MRP1 act -2.2 and ERa coact pot 98.3.
Cc1nc2ccccc2n1CCc1nc2c3ccccc3nc(SCC#N)n2n1 was read as ERb coact inh 30.0, ERa coact inh 36.1, MRP resist rev -13.6, Smad3 inh 48.7, MRP1 act -2.5 and ERa coact pot 175.3.
`Cc1c(NC(=O)CSc2nccn2C)c(=O)n(-c2ccccc2)n1C` gave MRP1 act 0.6.
Screening Cc1ccc(NC(=O)CN2C(=O)S/C(=C\c3cccn3C)C2=O)cc1 returned MRP1 act -5.2.
`CCOC(=O)c1c(NC(=O)CSc2nnc(-c3ccccc3)o2)sc(C(C)=O)c1C` gave ERb coact inh -6.6, ERa coact inh -6.1, MRP resist rev 2.9, Smad3 inh 5.7, MRP1 act -0.8 and ERa coact pot 318.8*.
For C=CCN1C(c2ccccc2)=CS/C1=C(\C#N)c1nnc2n1CCCCC2 the results were ERb coact inh 5.4, ERa coact inh 0.6, MRP resist rev -3.5, Smad3 inh 50.8*, MRP1 act -2.4 and ERa coact pot 99.7.
`CCN(CC)c1ccc(Nc2nc(N3CCOCC3)c3ccccc3n2)cc1` gave ERb coact inh 1.6, ERa coact inh 4.3, MRP resist rev 1.9, Smad3 inh -1.2, MRP1 act -5.3 and ERa coact pot 75.0.
For COc1cc(NC(=O)CSc2nnnn2-c2ccccc2)cc(OC)c1OC the results were ERb coact inh 9.4, ERa coact inh 10.7, MRP resist rev -9.6, Smad3 inh 18.0, MRP1 act -1.5 and ERa coact pot 229.2*[fluorescence artefact?].
CC(C)(C)c1ccc(CNc2cc(N3CCOCC3)ccc2[N+](=O)[O-])cc1 was read as MRP1 act -1.7.
For Nc1ccc(-c2ccc(Nc3cc(S(=O)(=O)O)c(N)c4c3C(=O)c3ccccc3C4=O)cc2)c(S(=O)(=O)O)c1 the results were Smad3 inh 93.7*.
`COc1ccc(C(=O)Nc2cc(C)c3c(=O)oc4ccccc4c3n2)cc1` gave ERb coact inh 28.8, ERa coact inh 53.0*[fluorescence artefact?], MRP resist rev 2.1, Smad3 inh -1.6, MRP1 act 0.4 and ERa coact pot 142.5.
CC(C)(C)C(=O)NC(=S)Nc1ccccc1C(=O)Nc1ccccc1 was read as MRP1 act -3.2.
For Cc1nc2ncnn2c(N2CCN(C(=O)Cc3cccs3)CC2)c1C the results were ERb coact inh 85.3*[fluorescence artefact?], ERa coact inh 89.8*[fluorescence artefact?], MRP resist rev 12.3, Smad3 inh -18.7, MRP1 act -2.8 and ERa coact pot 27.4.
Screening C[C@@]12CC[C@H]3c4ccc(O)cc4CC[C@@H]3[C@H]1C/C(=N\O)[C@H]2O returned Smad3 inh 20.4.
Screening O=C1N=C(N2CCOCC2)S/C1=C1\C(=O)N(Cc2ccccc2)c2ccc(Br)cc21 returned ERb coact inh 44.0, ERa coact inh 92.9*[fluorescence artefact?], MRP resist rev -2.6, Smad3 inh -4.2 and ERa coact pot 33.7.
Screening C[C@@H]1O[C@H](O)[C@@H](O)[C@H](O)[C@H]1O returned Smad3 inh 9.7.
`c1ccc(Oc2cc(-n3cncn3)ncn2)cc1` gave MRP1 act -0.8.
For COC(=O)CSc1nc2c(c(-c3ccc(C)o3)c1C#N)CCCC2 the results were ERb coact inh 1.9, ERa coact inh 0.7, MRP resist rev -10.3, Smad3 inh 2.5, MRP1 act -2.4 and ERa coact pot 94.6.
Screening Cc1ccc2cc(CN(CC3CCCO3)C(=O)c3ccco3)c(=O)[nH]c2c1C (centres undefined) returned ERb coact inh 54.2*, ERa coact inh -8.8, MRP resist rev -0.4, Smad3 inh -5.3 and ERa coact pot 116.3.
`COc1ccc(-c2coc3c(CN4CCCCC4)c(O)c(CN4CCCCC4)c(O)c3c2=O)cc1` gave ERb coact inh 35.3, ERa coact inh 66.9*[fluorescence artefact?], MRP resist rev -49.4, Smad3 inh 3.6, MRP1 act -5.2 and ERa coact pot 78.8.
For C=CCSc1nc(N)c(C#N)c(-c2ccc(C)cc2)c1C#N the results were MRP1 act -5.3.
Cc1c(NC(=O)C(C)OC(=O)[C@@H](NC(=O)c2ccccc2)C(C)C)c(=O)n(-c2ccccc2)n1C (some centres undefined) was read as ERb coact inh -4.5, ERa coact inh 3.7, MRP resist rev -12.0, Smad3 inh 1.3, MRP1 act -1.3 and ERa coact pot 114.2.
`Cn1cc(Br)c(C(=O)NNC(=O)c2ccc(Br)cc2)n1` gave MRP1 act 7.6*.
COc1nc(C)nc(NC(=O)NS(=O)(=O)c2ccc(C)cc2)n1 was read as ERb coact inh 50.6*[fluorescence artefact?], ERa coact inh 4.8, MRP resist rev 4.7, Smad3 inh -9.8, MRP1 act -0.9 and ERa coact pot 79.8.
Screening COC(=O)c1cc(NC(=O)c2ccc(Cn3cc(Cl)cn3)o2)cc(C(=O)OC)c1 returned ERb coact inh 27.8, ERa coact inh 58.0*[fluorescence artefact?], MRP resist rev -0.6, Smad3 inh 4.4, MRP1 act -2.0 and ERa coact pot 100.4.

High-throughput results deposited in PubChem BioAssay by several laboratories.
